Assay in all cases: DAPPL (digital affinity profiling via proximity ligation, sequencing); 10 mM Tris-HCl pH 7.5, 50 mM NaCl, 1 mM DTT, 4% glycerol, room temperature, 30 min; GST-TFs on glutathione beads, 16-mer random dsDNA library, 0.1% formaldehyde crosslink after washing; high values mean tight binding
Conditions in all cases: protein: recombinant; tags: N-terminal GST; dsDNA, one strand shown

One experiment concerns the target T1, FLI1 (Homo sapiens, UniProt Q01543 1-452).
T1 sequence: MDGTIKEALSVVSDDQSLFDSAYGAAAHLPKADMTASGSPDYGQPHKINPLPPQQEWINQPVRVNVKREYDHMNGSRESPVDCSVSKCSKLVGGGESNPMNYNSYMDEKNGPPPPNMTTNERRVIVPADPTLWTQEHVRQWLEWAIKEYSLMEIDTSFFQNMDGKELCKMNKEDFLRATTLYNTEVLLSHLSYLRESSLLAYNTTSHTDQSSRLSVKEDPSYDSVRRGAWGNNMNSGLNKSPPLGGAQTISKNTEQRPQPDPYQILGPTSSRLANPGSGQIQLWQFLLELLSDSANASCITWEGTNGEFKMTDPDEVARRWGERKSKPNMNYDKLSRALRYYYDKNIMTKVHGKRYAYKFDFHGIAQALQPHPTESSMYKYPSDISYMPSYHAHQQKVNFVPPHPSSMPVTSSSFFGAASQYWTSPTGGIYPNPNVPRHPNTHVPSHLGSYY
The method, boiled down: (§1)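 Sequencing on an Illumina NextSeq500 followed washing, crosslinking with 0.1% formaldehyde, proximity ligation (BsaI/T4 ligase, 1 h, 37 °C) and PCR amplification of pools that had been incubated for 30 min at room temperature with 200 nmole of a random double-stranded 16-mer DNA library in Tris/NaCl/DTT/glycerol buffer. Each pool held DNA-barcoded human transcription factors, expressed in yeast as GST fusions and captured on glutathione beads, plus a tag-only sample. Binding signal is a hexamer's read frequency for a factor divided by its frequency in the tag-only sample.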

The next experiment deals with T2, ELK1 (Homo sapiens, UniProt P19419 1-428).
T2 sequence: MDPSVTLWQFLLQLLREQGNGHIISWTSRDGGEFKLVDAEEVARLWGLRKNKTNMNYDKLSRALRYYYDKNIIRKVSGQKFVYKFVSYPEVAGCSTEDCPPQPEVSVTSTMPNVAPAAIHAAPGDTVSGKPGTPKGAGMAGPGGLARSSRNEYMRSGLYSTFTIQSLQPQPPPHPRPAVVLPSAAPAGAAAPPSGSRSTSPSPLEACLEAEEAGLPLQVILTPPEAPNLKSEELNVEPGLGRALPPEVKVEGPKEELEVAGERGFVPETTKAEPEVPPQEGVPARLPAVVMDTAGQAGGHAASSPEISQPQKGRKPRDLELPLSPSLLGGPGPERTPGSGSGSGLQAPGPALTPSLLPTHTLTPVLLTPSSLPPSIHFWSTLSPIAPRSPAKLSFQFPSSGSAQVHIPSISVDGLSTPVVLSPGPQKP
Summed up: as §1

In a further experiment the target is T3, GABPA (Homo sapiens, UniProt Q06546 1-454).
T3 sequence: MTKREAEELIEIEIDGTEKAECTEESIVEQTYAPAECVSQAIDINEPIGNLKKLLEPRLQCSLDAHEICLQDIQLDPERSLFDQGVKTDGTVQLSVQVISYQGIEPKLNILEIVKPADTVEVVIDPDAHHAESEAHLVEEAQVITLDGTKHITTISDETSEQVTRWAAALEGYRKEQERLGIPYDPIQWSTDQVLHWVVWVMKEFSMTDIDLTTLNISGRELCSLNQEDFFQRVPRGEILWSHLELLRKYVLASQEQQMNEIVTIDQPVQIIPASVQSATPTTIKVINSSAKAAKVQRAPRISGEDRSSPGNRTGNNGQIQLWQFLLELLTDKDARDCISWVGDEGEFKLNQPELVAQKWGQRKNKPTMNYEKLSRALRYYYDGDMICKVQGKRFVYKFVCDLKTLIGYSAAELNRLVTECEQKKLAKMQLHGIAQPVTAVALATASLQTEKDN
Summed up: as §1

For a further experiment, the target named is T4, ERG (Homo sapiens, UniProt P11308 1-479).
T4 sequence: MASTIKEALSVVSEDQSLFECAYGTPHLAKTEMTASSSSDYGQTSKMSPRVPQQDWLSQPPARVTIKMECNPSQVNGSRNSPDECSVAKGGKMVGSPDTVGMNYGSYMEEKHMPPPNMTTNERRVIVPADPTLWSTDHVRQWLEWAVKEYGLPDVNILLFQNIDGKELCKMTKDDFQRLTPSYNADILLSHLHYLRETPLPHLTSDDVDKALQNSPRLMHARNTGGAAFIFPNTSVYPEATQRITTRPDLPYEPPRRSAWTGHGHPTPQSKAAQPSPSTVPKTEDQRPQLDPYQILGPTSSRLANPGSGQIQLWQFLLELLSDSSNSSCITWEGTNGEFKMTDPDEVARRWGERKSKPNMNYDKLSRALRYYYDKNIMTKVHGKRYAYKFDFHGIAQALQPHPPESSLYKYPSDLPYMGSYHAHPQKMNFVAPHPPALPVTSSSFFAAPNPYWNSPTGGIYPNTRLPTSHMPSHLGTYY
The method, boiled down: as §1

A further experiment has as its target ELF1 (Homo sapiens, UniProt P32519 1-619). Summed up: as §1
The target in a further experiment is T5, EHF (Homo sapiens, UniProt Q9NZC4 1-300).
T5 sequence: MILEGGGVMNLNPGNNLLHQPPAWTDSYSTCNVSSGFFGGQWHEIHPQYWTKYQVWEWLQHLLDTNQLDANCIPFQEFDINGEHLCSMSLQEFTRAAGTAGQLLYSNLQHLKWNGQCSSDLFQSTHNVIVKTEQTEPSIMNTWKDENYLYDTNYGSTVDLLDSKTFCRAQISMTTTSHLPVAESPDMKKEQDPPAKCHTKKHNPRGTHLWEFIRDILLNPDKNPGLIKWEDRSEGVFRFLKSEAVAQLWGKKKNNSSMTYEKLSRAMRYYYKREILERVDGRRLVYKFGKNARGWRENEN
The method, boiled down: as §1

For a further experiment, the target named is SPI1 (Homo sapiens, UniProt P17947 1-270). The method, boiled down: as §1
For a further experiment, the target named is SPIB (Homo sapiens, UniProt Q01892 1-262). The method, boiled down: as §1
The next experiment concerns the target T6, ELK3 (Homo sapiens, UniProt P41970 1-407).
T6 sequence: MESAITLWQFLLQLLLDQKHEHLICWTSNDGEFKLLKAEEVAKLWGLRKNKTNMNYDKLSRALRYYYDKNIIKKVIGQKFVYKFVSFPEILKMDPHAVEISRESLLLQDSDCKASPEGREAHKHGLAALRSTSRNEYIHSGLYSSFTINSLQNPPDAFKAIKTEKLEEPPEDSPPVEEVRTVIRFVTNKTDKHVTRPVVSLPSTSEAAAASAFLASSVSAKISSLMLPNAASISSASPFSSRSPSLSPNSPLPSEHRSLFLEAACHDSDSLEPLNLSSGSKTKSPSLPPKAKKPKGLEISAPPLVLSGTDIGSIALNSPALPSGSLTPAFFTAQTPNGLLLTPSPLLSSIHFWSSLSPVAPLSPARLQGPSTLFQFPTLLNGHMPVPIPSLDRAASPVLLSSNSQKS
The method, boiled down:
as §1

For another experiment, the target named is T7, FEV (Homo sapiens, UniProt Q99581 1-238).
T7 sequence: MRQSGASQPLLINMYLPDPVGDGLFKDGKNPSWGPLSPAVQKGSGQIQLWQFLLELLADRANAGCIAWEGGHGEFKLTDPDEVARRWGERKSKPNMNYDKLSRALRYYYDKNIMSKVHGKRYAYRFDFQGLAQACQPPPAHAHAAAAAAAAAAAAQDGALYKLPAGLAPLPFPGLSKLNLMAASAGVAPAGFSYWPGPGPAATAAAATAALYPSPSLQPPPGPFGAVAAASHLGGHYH
The method, boiled down: as §1

A further experiment has as its target ETV5 (Homo sapiens, UniProt P41161 1-510). The method, boiled down:
as §1

In the next experiment the target is T8, SPIC (Homo sapiens, UniProt Q8N5J4 1-248).
T8 sequence: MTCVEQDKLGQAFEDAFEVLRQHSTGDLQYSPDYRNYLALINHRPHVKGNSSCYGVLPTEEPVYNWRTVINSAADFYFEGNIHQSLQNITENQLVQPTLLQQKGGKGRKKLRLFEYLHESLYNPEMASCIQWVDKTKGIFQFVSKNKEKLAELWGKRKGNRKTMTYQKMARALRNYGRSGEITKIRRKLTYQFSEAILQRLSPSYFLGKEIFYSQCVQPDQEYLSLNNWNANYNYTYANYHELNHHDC
The method, boiled down:
as §1

A further experiment deals with ELF4 (Homo sapiens, UniProt Q99607 1-663). The method, boiled down: as §1
A further experiment has as its target T9, ELK4 (Homo sapiens, UniProt P28324-2 1-405).
T9 sequence: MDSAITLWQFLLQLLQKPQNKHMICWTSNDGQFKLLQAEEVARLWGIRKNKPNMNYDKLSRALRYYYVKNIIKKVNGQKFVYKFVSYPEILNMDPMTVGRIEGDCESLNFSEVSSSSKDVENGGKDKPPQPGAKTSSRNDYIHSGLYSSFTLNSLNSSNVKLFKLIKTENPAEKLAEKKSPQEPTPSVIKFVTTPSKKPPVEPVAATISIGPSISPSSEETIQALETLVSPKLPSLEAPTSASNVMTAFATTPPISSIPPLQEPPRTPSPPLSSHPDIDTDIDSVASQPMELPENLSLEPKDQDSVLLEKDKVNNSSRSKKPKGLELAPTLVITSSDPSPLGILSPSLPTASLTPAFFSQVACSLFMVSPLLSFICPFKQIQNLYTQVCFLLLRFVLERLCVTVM
Summed up: as §1

The next experiment deals with T10, ETV2 (Homo sapiens, UniProt O00321 1-342).
T10 sequence: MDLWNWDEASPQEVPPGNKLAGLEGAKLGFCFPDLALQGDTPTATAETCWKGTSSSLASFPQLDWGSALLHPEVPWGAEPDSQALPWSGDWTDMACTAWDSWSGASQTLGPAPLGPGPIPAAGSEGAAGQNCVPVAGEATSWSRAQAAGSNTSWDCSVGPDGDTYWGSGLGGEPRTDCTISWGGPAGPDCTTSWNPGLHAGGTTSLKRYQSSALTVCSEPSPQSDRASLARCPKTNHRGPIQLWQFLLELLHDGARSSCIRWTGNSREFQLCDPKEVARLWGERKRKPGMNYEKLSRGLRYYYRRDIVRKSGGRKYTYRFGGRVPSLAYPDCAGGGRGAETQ
Summed up: as §1

The next experiment has as its target ETV1 (Homo sapiens, UniProt P50549 1-477). The method, boiled down: as §1
In the next experiment the target is T11, ELF3 (Homo sapiens, UniProt P78545 1-371).
T11 sequence: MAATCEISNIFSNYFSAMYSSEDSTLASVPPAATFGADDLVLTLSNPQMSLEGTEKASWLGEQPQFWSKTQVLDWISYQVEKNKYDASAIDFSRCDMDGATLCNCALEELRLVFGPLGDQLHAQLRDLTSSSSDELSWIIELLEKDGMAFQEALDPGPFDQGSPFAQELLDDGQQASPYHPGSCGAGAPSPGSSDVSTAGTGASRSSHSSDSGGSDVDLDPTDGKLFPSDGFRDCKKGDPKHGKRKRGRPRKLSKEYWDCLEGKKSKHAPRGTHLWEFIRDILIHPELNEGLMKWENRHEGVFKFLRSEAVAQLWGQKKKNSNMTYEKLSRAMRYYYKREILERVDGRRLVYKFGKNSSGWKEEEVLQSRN
Summed up: as §1

Two sequences from PMC7862700, “An all-to-all approach to the identification of sequence-specific readers for epigenetic DNA modifications on cytosine” can be followed below.

Chain of SPIB (Q01892 whole entry): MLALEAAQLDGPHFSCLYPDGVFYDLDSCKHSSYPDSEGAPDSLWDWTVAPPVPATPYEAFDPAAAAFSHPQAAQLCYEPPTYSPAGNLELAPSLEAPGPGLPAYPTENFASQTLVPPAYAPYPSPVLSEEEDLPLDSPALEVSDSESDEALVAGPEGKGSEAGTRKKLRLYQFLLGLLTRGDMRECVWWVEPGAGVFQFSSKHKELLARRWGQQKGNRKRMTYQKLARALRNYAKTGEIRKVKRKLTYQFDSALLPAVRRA
Chain of ELF1 (P32519 whole entry): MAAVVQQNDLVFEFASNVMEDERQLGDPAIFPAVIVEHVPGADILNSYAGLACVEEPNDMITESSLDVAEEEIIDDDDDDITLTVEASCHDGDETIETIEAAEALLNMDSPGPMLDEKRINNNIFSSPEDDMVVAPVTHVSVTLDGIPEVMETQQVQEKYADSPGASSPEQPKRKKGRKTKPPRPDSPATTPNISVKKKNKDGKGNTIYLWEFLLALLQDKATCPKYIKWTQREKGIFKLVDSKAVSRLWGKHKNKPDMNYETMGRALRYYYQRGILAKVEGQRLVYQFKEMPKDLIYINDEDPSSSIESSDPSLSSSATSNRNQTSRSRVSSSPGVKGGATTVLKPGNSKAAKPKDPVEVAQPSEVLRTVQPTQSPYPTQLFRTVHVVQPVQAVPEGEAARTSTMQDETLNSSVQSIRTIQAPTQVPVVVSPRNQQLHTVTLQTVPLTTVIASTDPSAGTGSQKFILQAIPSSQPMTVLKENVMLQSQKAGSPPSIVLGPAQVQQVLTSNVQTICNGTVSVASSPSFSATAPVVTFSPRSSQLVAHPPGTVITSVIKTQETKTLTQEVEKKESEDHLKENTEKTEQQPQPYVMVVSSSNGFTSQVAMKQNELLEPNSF
Chain of ELF4 (Q99607 whole entry): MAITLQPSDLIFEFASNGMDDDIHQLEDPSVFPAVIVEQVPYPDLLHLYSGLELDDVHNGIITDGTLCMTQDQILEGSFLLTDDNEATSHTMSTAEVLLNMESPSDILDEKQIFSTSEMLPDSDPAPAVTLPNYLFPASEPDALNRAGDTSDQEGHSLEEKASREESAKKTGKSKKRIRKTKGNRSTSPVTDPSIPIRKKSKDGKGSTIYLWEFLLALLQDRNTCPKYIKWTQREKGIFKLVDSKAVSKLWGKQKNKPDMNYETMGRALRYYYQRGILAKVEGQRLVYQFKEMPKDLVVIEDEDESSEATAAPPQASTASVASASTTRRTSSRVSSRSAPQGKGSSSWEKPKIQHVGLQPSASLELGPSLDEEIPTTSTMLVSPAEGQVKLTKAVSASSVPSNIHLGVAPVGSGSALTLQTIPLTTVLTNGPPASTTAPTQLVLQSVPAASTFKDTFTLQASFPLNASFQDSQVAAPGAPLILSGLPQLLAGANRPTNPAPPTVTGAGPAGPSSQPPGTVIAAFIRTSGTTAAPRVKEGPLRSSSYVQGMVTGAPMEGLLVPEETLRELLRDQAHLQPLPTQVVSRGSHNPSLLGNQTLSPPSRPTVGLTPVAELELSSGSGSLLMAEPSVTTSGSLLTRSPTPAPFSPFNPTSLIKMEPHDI
Chain of ETV5 (P41161 whole entry): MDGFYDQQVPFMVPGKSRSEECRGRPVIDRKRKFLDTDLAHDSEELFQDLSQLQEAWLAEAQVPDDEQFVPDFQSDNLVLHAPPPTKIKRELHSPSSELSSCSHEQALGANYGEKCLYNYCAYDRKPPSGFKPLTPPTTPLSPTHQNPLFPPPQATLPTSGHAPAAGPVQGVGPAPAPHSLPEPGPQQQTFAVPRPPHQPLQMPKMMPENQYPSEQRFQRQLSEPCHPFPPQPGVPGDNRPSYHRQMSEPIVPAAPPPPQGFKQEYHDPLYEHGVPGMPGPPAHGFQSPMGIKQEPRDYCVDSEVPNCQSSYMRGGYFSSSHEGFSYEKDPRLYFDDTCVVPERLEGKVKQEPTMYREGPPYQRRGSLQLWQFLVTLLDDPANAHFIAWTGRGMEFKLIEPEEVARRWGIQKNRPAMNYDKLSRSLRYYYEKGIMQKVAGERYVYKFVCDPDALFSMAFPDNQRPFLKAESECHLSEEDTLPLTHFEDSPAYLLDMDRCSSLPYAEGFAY
Chain of ETV1 (P50549 whole entry): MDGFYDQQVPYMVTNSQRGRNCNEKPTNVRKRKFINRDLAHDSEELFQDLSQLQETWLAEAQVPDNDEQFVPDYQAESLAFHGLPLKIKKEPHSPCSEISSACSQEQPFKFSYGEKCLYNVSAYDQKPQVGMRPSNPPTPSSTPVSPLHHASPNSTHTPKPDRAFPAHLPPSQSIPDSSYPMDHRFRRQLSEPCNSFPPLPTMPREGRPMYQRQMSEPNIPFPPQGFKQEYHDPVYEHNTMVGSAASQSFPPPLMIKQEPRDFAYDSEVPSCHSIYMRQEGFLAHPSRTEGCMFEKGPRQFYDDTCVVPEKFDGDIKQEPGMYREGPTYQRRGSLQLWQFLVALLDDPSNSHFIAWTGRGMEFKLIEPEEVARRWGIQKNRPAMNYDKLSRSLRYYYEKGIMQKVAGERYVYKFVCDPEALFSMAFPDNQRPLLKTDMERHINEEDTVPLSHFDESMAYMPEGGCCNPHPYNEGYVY

For ATGTGT, the binding signal is 1.04 fold enrichment (6-mer frequency, TF over GST control) with FLI1; 1.11 fold enrichment (6-mer frequency, TF over GST control) with ELK1; 1.06 fold enrichment (6-mer frequency, TF over GST control) in the experiment with GABPA; 1.03 fold enrichment (6-mer frequency, TF over GST control) with ERG; 1.03 fold enrichment (6-mer frequency, TF over GST control) with ELF1; 1.08 fold enrichment (6-mer frequency, TF over GST control) with EHF. Moreover, the binding signal with SPI1 was 1.08 fold enrichment (6-mer frequency, TF over GST control); with SPIB, 1.11 fold enrichment (6-mer frequency, TF over GST control); with ELK3, 1.06 fold enrichment (6-mer frequency, TF over GST control); with FEV, 1.02 fold enrichment (6-mer frequency, TF over GST control); with ETV5, 1.16 fold enrichment (6-mer frequency, TF over GST control); with SPIC, 1.17 fold enrichment (6-mer frequency, TF over GST control). The binding signal with ELF4 was 1.08 fold enrichment (6-mer frequency, TF over GST control); with ELK4, 1.05 fold enrichment (6-mer frequency, TF over GST control); with ETV2, 1.11 fold enrichment (6-mer frequency, TF over GST control); with ETV1, 1.18 fold enrichment (6-mer frequency, TF over GST control).
For the sequence GTTACA, the binding signal with FLI1 is 1.15 fold enrichment (6-mer frequency, TF over GST control); with ELK1 it was 1.1 fold enrichment (6-mer frequency, TF over GST control); with GABPA, 1.09 fold enrichment (6-mer frequency, TF over GST control); in the experiment with ERG, 1.13 fold enrichment (6-mer frequency, TF over GST control); in the experiment with ELF1, 1.14 fold enrichment (6-mer frequency, TF over GST control); with EHF it was 1.2 fold enrichment (6-mer frequency, TF over GST control). Besides, the binding signal with SPI1 is 1.11 fold enrichment (6-mer frequency, TF over GST control); with SPIB it was 1.09 fold enrichment (6-mer frequency, TF over GST control); with ELK3, 1.24 fold enrichment (6-mer frequency, TF over GST control); with FEV, 1.18 fold enrichment (6-mer frequency, TF over GST control); with ETV5, 1.16 fold enrichment (6-mer frequency, TF over GST control); with SPIC, 1.14 fold enrichment (6-mer frequency, TF over GST control). Further, the binding signal in the experiment with ELF4 was 1.11 fold enrichment (6-mer frequency, TF over GST control); with ELK4, 1.26 fold enrichment (6-mer frequency, TF over GST control); with ELF3, 1.15 fold enrichment (6-mer frequency, TF over GST control); with ETV1, 1.11 fold enrichment (6-mer frequency, TF over GST control).
